# Reference: PubChem BioAssay AID1159580 (chemical genetic matrix, 2015)
# Screen size: about 5,500 compounds; about 2,000 (36%) were called active. Not shown: some 18% with an inconclusive outcome. Some of the results follow. A number with no mark means an inactive call. Cut-off read from the data, not from the text of the source: active = normalized growth mostly below about 0.91 (no sharp cut-off); inconclusive = no clear call, values can overlap the other calls; inactive = mostly above about 0.92.
# Experiment: chemical genetic growth profiling, strain panel (AID 1159580);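 note: tested at 20 µM; growth read once vehicle control cultures reached saturation at 30 °C; 1 = growth at the plate median or of vehicle wells; lower values mean less growth of the strain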
# Details: S. cerevisiae deletion strains, growth OD
# [1] = locus YDL101C, strain DUN1, hits give low values
# [2] = locus YHR030C, strain SLT2, hits give low values
compound,measurement,setting,value
CCOC(=O)c1c(SC)[nH]c2c(C(F)(F)F)cccc2c1=O,normalized growth,"locus YAL013W, strain DEP1, hits give low values",0.996
same,normalized growth,"locus YBR229C, strain ROT2, hits give low values",0.991
same,normalized growth,[1],0.99
same,normalized growth,"locus YDL134C, strain PPH21, hits give low values",0.959
same,normalized growth,"locus YDR150W, strain NUM1, hits give low values",0.939
same,normalized growth,"locus YEL061C, strain CIN8, hits give low values",1.02
same,normalized growth,"locus YGR078C, strain PAC10, hits give low values",0.998
same,normalized growth,"locus YGR229C, strain SMI1, hits give low values",0.989
same,normalized growth,[2],0.975
same,normalized growth,"locus YHR087W, strain rtc3, hits give low values",0.975
same,normalized growth,"locus YJR043C, strain POL32, hits give low values",0.982
same,normalized growth,"locus YJR075W, strain HOC1, hits give low values",0.992
same,normalized growth,"locus YKL190W, strain CNB1, hits give low values",1
same,normalized growth,"locus YLR039C, strain RIC1, hits give low values",0.917
same,normalized growth,"locus YLR058C, strain SHM2 (second series), hits give low values",1
same,normalized growth,"locus YLR085C, strain ARP6, hits give low values",0.977
same,normalized growth,"locus YLR262C, strain YPT6, hits give low values",0.997
same,normalized growth,"locus YML094W, strain GIM5, hits give low values",0.986
same,normalized growth,"locus YMR219W, strain ESC1, hits give low values",1
same,normalized growth,"locus YMR263W, strain SAP30, hits give low values",1.03
same,normalized growth,"locus YNL153C, strain GIM3, hits give low values",0.986
same,normalized growth,"locus YNL298W, strain CLA4 (second series), hits give low values",1.01
same,normalized growth,"locus YNL322C, strain KRE1, hits give low values",1
same,normalized growth,"locus YNR030W, strain Alg12, hits give low values",0.977
same,normalized growth,"locus YPL055C, strain LGE1, hits give low values",0.936
same,normalized growth,"locus YPL241C, strain CIN2, hits give low values",0.982
same,normalized growth,"locus YPR135W, strain CTF4, hits give low values",0.927
Cc1ccc(C(=O)O/N=C(/N)CSc2ncccc2C(F)(F)F)cc1,normalized growth,"locus YAR019C, strain CDC15, hits give low values",1
same,normalized growth,"locus YBL105C, strain PKC1, hits give low values",1.01
same,normalized growth,"locus YBR135W, strain CKS1, hits give low values",1
same,normalized growth,"locus YBR136W, strain MEC1, hits give low values",1.01
same,normalized growth,"locus YBR160W, strain CDC28, hits give low values",1
same,normalized growth,"locus YDL017W, strain CDC7, hits give low values",1.01
same,normalized growth,"locus YDL028C, strain MPS1, hits give low values",0.989
same,normalized growth,[1],1
same,normalized growth,"locus YDL108W, strain KIN28, hits give low values",1
same,normalized growth,"locus YDL132W, strain cdc53, hits give low values",1.01
same,normalized growth,"locus YDL214C, strain PRR2, hits give low values",0.991
same,normalized growth,"locus YDR052C, strain DBF4, hits give low values",1.01
same,normalized growth,"locus YDR054C, strain cdc34, hits give low values",1.01
same,normalized growth,"locus YDR226W, strain ADK1, hits give low values",1.02
same,normalized growth,"locus YDR477W, strain SNF1, hits give low values",0.994
same,normalized growth,"locus YER123W, strain YCK3, hits give low values",0.995
same,normalized growth,"locus YER133W, strain GLC7, hits give low values",0.976
same,normalized growth,"locus YFL009W, strain cdc4, hits give low values",0.994
same,normalized growth,"locus YFL029C, strain CAK1, hits give low values",1
same,normalized growth,"locus YFR003C, strain YPI1, hits give low values",1
same,normalized growth,"locus YFR019W, strain FAB1, hits give low values",0.955
same,normalized growth,"locus YFR028C, strain CDC14, hits give low values",1.01
same,normalized growth,"locus YGR040W, strain KSS1, hits give low values",0.998
same,normalized growth,"locus YGR052W, strain FMP48, hits give low values",1.02
same,normalized growth,"locus YGR092W, strain DBF2, hits give low values",1
same,normalized growth,[2],0.982
same,normalized growth,"locus YHR079C, strain IRE1, hits give low values",0.793
same,normalized growth,"locus YHR082C, strain KSP1, hits give low values",1.19
same,normalized growth,"locus YHR205W, strain SCH9, hits give low values",0.988
same,normalized growth,"locus YIL147C, strain SLN1, hits give low values",1.01
same,normalized growth,"locus YJL095W, strain BCK1, hits give low values",0.887
same,normalized growth,"locus YJL128C, strain PBS2, hits give low values",0.988
same,normalized growth,"locus YJL157C, strain FAR1, hits give low values",0.997
same,normalized growth,"locus YJR016C, strain ILV3, hits give low values",1.01
same,normalized growth,"locus YJR066W, strain TOR1 (second series), hits give low values",0.975
same,normalized growth,"locus YJR066W, strain TOR1, hits give low values",1.16
same,normalized growth,"locus YKL048C, strain ELM1, hits give low values",0.991
same,normalized growth,"locus YKL067W, strain YNK1, hits give low values",0.996
same,normalized growth,"locus YKL101W, strain HSL1, hits give low values",1
same,normalized growth,"locus YKL193C, strain SDS22, hits give low values",1.01
same,normalized growth,"locus YKL203C, strain TOR2, hits give low values",1.07
same,normalized growth,"locus YLR113W, strain HOG1, hits give low values",0.828 (active)
same,normalized growth,"locus YLR133W, strain CKI1, hits give low values",1
same,normalized growth,"locus YLR403W, strain SFP1, hits give low values",0.976
same,normalized growth,"locus YML070W, strain DAK1, hits give low values",0.988
same,normalized growth,"locus YMR001C, strain CDC5, hits give low values",1.01
same,normalized growth,"locus YMR205C, strain PFK2 (second series), hits give low values",0.993
same,normalized growth,"locus YMR277W, strain FCP1, hits give low values",1.01
same,normalized growth,"locus YNL006W, strain LST8, hits give low values",1.01
same,normalized growth,"locus YNL020C, strain ARK1, hits give low values",1
same,normalized growth,"locus YNL161W, strain CBK1, hits give low values",1.01
same,normalized growth,"locus YNL183C, strain NPR1, hits give low values",0.951
same,normalized growth,"locus YNL207W, strain RIO2, hits give low values",1.02
same,normalized growth,"locus YNL222W, strain SSU72, hits give low values",1
same,normalized growth,"locus YNL307C, strain MCK1 (second series), hits give low values",1.01
same,normalized growth,"locus YOL078W, strain AVO1, hits give low values",1
same,normalized growth,"locus YOL136C, strain PFK27, hits give low values",0.994
same,normalized growth,"locus YOR061W, strain CKA2, hits give low values",0.982
same,normalized growth,"locus YOR119C, strain RIO1, hits give low values",1.02
same,normalized growth,"locus YOR231W, strain MKK1, hits give low values",0.821
same,normalized growth,"locus YOR329C, strain SCD5, hits give low values",1.01
same,normalized growth,"locus YPL031C, strain PHO85, hits give low values",1
same,normalized growth,"locus YPL153C, strain RAD53, hits give low values",0.984
same,normalized growth,"locus YPL204W, strain HRR25, hits give low values",0.994
same,normalized growth,"locus YPL209C, strain IPL1, hits give low values",1.01
same,normalized growth,"locus YPL256C, strain CLN2, hits give low values",0.884
same,normalized growth,"locus YPR025C, strain CCL1, hits give low values",1
same,normalized growth,"locus YPR106W, strain ISR1, hits give low values",1.01
same,normalized growth,"locus YPR111W, strain DBF20, hits give low values",1
same,normalized growth,"strain NNK1, hits give low values",1.02
same,normalized growth,"strain TSCII, hits give low values",1.01
